Measured values published in the supplement of paper PMC3545927.
The list shows a part of the results. No count for the full screen is at hand.

B1: HC1691 (peptide)
chain: CAMDECSQHLAGNASASA
B2: HC2335 (peptide)
chain: CAEHPCHRPSAGNASASA
B3: HC566 (peptide)
chain: CADTEVAASCAGNASASA
B4: FS-2922 (peptide)
chain: CARFGRGFTVAGNASASA
B5: FS-1710 (peptide)
chain: CARGMRALGVAGNASASA
B6: FS-2014 (peptide)
chain: CARGGRDHGDAGNASASA
B7: HC907 (peptide)
chain: CARGKPGIYRAGNASASA
B8: FS-3249 (peptide)
chain: CARGKRATTVAGNASASA
B9: FS-2554 (peptide)
chain: CARGKRAITDAGNASASA
B10: HC202 (peptide)
chain: CAWPLYGNEGAGNASASA
B11: HC148 (peptide)
chain: CAEVVTMTWVAGNASASA
B12: HC502 (peptide)
chain: CAPALSTGLIAGNASASA
B13: FS-2070 (peptide)
chain: CARRKRTAVTAGNASASA
B14: FS-2730 (peptide)
chain: CARNKRYALTAGNASASA
B15: FS-2331 (peptide)
chain: CARFDRFILTAGNASASA
B16: FS-2231 (peptide)
chain: CARRKRYALTAGNASASA
B17: HC1056 (peptide)
chain: CAMAFTAAVTAGNASASA
B18: HC2242 (peptide)
chain: CAEVVTSTQVAGNASASA
B19: HC1746 (peptide)
chain: CAMEECSQMLAGNASASA
B20: HC156 (peptide)
chain: CAEVVTTTWVAGNASASA
B21: FS-1341 (peptide)
chain: CAIERRKKRSAGNASASA
B22: FS-667 (peptide)
chain: CAINFRDKRSAGNASASA
B23: FS-716 (peptide)
chain: CASCLRHKRSAGNASASA
B24: FS-1474 (peptide)
chain: CAQESQKKRSAGNASASA
B25: HC252 (peptide)
chain: CASCLTVPASAGNASASA
B26: FS-879 (peptide)
chain: CATEKRKKRSAGNASASA
B27: HC1734 (peptide)
chain: CAMEECSKHLAGNASASA
B28: HC104 (peptide)
chain: CAVVCCLMSYAGNASASA

Target: furin, P09958
Experiment: furin cleavage Z-score vs untreated control; higher = more cleavage, active = 3.5 or more, inactive = 1 or less, 8 variable residues between constant flanks
Summary of the method: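 Furin cleavage was scored on 8-mer peptides joined to a cDNA oligonucleotide and bound to magnetic beads at the N-terminus. Digestion with purified furin (1:10 enzyme:substrate, 0.01 ml, 50 mM HEPES pH 7.5, CaCl2, NaCl) lasted 7.5, 15 or 30 min. Freed DNA was tagged with adapters by PCR, sequenced and counted; the cleavage Z-score is the lowess-adjusted log count versus furin-free reactions, scaled by median absolute deviation.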

Chain of furin, P09958 (P09958 whole entry): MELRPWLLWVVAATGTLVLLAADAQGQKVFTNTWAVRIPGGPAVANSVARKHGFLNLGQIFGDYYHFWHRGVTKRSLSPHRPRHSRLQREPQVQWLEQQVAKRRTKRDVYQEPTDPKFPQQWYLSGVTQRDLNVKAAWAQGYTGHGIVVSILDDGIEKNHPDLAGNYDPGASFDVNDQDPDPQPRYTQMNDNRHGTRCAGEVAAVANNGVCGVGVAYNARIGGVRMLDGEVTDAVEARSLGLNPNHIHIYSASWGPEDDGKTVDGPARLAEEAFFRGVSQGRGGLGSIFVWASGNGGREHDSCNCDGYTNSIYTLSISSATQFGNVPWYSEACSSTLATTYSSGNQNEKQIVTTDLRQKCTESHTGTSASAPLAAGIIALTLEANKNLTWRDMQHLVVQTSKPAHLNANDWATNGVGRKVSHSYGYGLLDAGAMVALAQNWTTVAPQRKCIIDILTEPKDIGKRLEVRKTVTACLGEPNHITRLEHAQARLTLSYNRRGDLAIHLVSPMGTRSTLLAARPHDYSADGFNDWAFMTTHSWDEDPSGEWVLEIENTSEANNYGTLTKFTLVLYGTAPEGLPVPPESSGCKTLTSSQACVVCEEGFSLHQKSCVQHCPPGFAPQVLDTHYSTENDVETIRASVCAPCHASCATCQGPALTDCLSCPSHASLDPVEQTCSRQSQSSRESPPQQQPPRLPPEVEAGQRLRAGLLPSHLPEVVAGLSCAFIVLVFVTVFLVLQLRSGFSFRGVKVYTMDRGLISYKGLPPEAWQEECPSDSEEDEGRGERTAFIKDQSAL

Sequence	furin cleavage Z-score (7.5 min)	furin cleavage Z-score (15 min)	furin cleavage Z-score (30 min)
B1	-1.05 (inactive)	-0.767 (inactive)	-1.23 (inactive)
B2	0.592 (inactive)	0.873 (inactive)	-0.909 (inactive)
B3	0.247 (inactive)	0.504 (inactive)	-0.572 (inactive)
B4	0.116 (inactive)	0.0326 (inactive)	0.349 (inactive)
B5	-0.000681 (inactive)	0.448 (inactive)	0.128 (inactive)
B6	-0.697 (inactive)	-0.0412 (inactive)	-1.45 (inactive)
B7	0.0246 (inactive)	1.3	0.963 (inactive)
B8	8.17 (active)	9.95 (active)	8.35 (active)
B9	9.38 (active)	10.5 (active)	9.27 (active)
B10	0.645 (inactive)	-0.347 (inactive)	0.229 (inactive)
B11	0.302 (inactive)	0.42 (inactive)	1.21
B12	1.72	1.24	-0.0208 (inactive)
B13	8.61 (active)	9.73 (active)	8.8 (active)
B14	4.76 (active)	6.64 (active)	8.66 (active)
B15	-0.835 (inactive)	0.56 (inactive)	1.87
B16	5.6 (active)	9.1 (active)	7.92 (active)
B17	0.143 (inactive)	-0.123 (inactive)	0.0661 (inactive)
B18	0.0534 (inactive)	-0.769 (inactive)	-0.513 (inactive)
B19	0.461 (inactive)	-0.78 (inactive)	0.807 (inactive)
B20	0.967 (inactive)	0.111 (inactive)	0.291 (inactive)
B21	11.5 (active)	11.5 (active)	10.3 (active)
B22	10.5 (active)	11.5 (active)	8.52 (active)
B23	4.23 (active)	3.94 (active)	4 (active)
B24	-0.591 (inactive)	-0.0857 (inactive)	0.142 (inactive)
B25	-0.0568 (inactive)	-0.538 (inactive)	-1.9 (inactive)
B26	10.8 (active)	10.5 (active)	9.01 (active)
B27	0.481 (inactive)	1.71	-0.626 (inactive)
B28	-0.57 (inactive)	-0.101 (inactive)	-0.447 (inactive)
